Structures are written as SMILES. Records with an inconclusive call do not appear. The source made the active and inactive calls. The calls were made as follows, unless noted: active = hit-call score of the fitted dose curve at least 0.9, where 1 is the maximum; inactive = score below 0.9.

For experiment [1], the target named is human RAR-related Orphan Receptor gamma (RORg), RORC (gene 6097) (UniProt P51449). The experiment can be described thus: ATG_RORg_TRANS: Attagene TRANS-FACTORIAL HepG2 Assay for human RAR-related Orphan Receptor gamma (RORg) (AID 2283011; active = hit-call score of the fitted dose curve at least 0.9, where 1 is the maximum). The gist of the method:
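Readout: reporter transcript induction (RT-PCR, fluorescent primer extension, capillary electrophoresis) after 24 h compound exposure of transiently transfected HepG2 cells carrying a RORg-Gal4 chimera and GAL4-UAS reporters; DMSO served as baseline, with increasing signal fitted.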

Experiment [2] addresses human Retinoid X Receptor beta (RXRb), RXRB (gene 6257) (UniProt P28702). Description: ATG_RXRb_TRANS: Attagene TRANS-FACTORIAL HepG2 Assay for human Retinoid X Receptor beta (RXRb) (AID 2283013; active = hit-call score of the fitted dose curve at least 0.9, where 1 is the maximum). The procedure, abridged:
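Multiplexed TRANS reporter assay in HepG2; 24 h dosing; reporter mRNA by RT-PCR/CE fluorescence; gain-of-signal relative to DMSO.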

Read-out in experiment [3]: E-selectin (Homo sapiens) (UniProt P16581)
The experiment can be described thus: BSK_3C_Eselectin: BioMAP Diversity Plus: 3C Assay for Eselectin Biomarker Activity (AID 2283015).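 Also: cell surface E-selectin protein quantified by ELISA 24 h after dosing.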 As to conditions: primary human endothelial cells (HUVEC); actives raise or lower the signal. The gist of the method:
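Primary human umbilical vein endothelial cells (3C system) were dosed with chemical and cell-surface E-selectin measured by ELISA 24 h later. Bidirectional curve fitting used DMSO as negative control and baseline.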

Read-out in experiment [4]: Interleukin-1 alpha (IL1a), IL1A (gene 3552)
Description: BSK_BE3C_IL1a: BioMAP Diversity Plus: BE3C Assay for Interleukin-1 alpha (IL1a) Biomarker Activity (AID 2283016). The following applies: primary human bronchial epithelial cells; actives raise or lower the signal. The gist of the method: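 Cultures of primary human bronchial epithelial cells receive test chemical. After 24 h, IL-1a is quantified by ELISA, while parallel wells are fixed in TCA and SRB-stained for total protein. Changes in either direction are fitted relative to DMSO.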

Read-out in experiment [5]: Monocyte Chemoattractant Protein-1 (MCP1), CCL2 (gene 6347)
Description: BSK_3C_MCP1: BioMAP Diversity Plus: 3C Assay for Monocyte Chemoattractant Protein-1 (MCP1) Biomarker Activity (AID 2283017). The following applies: primary human endothelial cells (HUVEC); actives raise or lower the signal. The procedure, abridged: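 Primary human umbilical vein endothelial cells (3C system) were exposed to test chemical for 24 h, after which MCP-1 was quantified by ELISA. Activity was fitted bidirectionally against DMSO as negative control and baseline.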

Read-out in experiment [6]: Monocyte Chemoattractant Protein-1 (MCP1), CCL2 (gene 6347)
The experiment can be described thus: BSK_4H_MCP1: BioMAP Diversity Plus: 4H Assay for Monocyte Chemoattractant Protein-1 (MCP1) Biomarker Activity (AID 2283018). As to conditions: primary human endothelial cells (HUVEC); actives raise or lower the signal. The gist of the method:
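Readout: MCP-1 ELISA on compound-treated HUVEC, sampled 24 h post-dosing. Baseline and negative control DMSO; bidirectional fit. Overt toxicity checked alongside by sulforhodamine B protein staining at time of biomarker measurement.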

Read-out in experiment [7]: Human Leukocyte Antigen - DR isotype (HLADR), HLA-DRA (gene 3122)
Description: BSK_3C_HLADR: BioMAP Diversity Plus: 3C Assay for Human Leukocyte Antigen - DR isotype (HLADR) Biomarker Activity (AID 2283019). The following applies: primary human endothelial cells (HUVEC); actives raise or lower the signal. The gist of the method: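 Primary human umbilical vein endothelial cells (3C system) were dosed with compound and cell-surface HLA-DR was quantified by ELISA at 24 h. Activity was fitted bidirectionally against DMSO as negative control and baseline.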

Read-out in experiment [8]: Interleukin-8 (IL8), CXCL8 (gene 3576)
The experiment can be described thus: BSK_3C_IL8: BioMAP Diversity Plus: 3C Assay for Interleukin-8 (IL8) Biomarker Activity (AID 2283020). As to conditions: primary human endothelial cells (HUVEC); actives raise or lower the signal. The gist of the method: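 Human vascular endothelial cells (umbilical vein) in the 3C system; IL-8 level detected by ELISA at 24 h post-dose, with DMSO as baseline.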

Read-out in experiment [9]: Monokine induced gamma interferon (MIG), CXCL9 (gene 4283)
The experiment can be described thus: BSK_3C_MIG: BioMAP Diversity Plus: 3C Assay for Monokine induced gamma interferon (MIG) Biomarker Activity (AID 2283021). As to conditions: primary human endothelial cells (HUVEC); actives raise or lower the signal. The procedure, abridged: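 After 24 h of treatment, human umbilical vein endothelial cultures (3C system) had their MIG biomarker level determined by ELISA, with DMSO serving as negative control.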

Read-out in experiment [10]: Matrix Metallopeptidase 1 (MMP1), MMP1 (gene 4312)
The experiment can be described thus: BSK_BE3C_MMP1: BioMAP Diversity Plus: BE3C Assay for Matrix Metallopeptidase 1 (MMP1) Biomarker Activity (AID 2283024). As to conditions: primary human bronchial epithelial cells; actives raise or lower the signal. The gist of the method: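 Dose cells, wait 24 h, run MMP1 ELISA; cells are human bronchial epithelial primaries. Both increases and decreases relative to DMSO counted.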

Experiment [11] is described as follows: BSK_3C_Vis: BioMAP Diversity Plus: 3C Assay for Morphology Visualization (AID 2283025).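 Also: fitted both ways so gain or loss versus DMSO counts.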 As to conditions: primary human endothelial cells (HUVEC). The gist of the method:
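Endothelial cells from human umbilical vein were treated with test chemicals for 24 h and inspected by light microscopy for changes in cell conformation.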

Read-out in experiment [12]: Pselectin, SELP (gene 6403)
The experiment can be described thus: BSK_4H_Pselectin: BioMAP Diversity Plus: 4H Assay for Pselectin Biomarker Activity (AID 2283026). As to conditions: primary human endothelial cells (HUVEC); actives raise or lower the signal. The procedure, abridged: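 Human vascular endothelium from umbilical vein; P-selectin measured by ELISA at 24 h post-dose, with cytotoxicity checked by sulforhodamine B total-protein staining in parallel cultures (0.1% SRB after 10% TCA fixation, read at 560 nm).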

The nature of experiment [13]: BSK_4H_SRB: Viability Assessment in the BioMAP Diversity Plus: 4H Assay (AID 2283027).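 Also: cells exposed to compound for 24 h before staining.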 As to conditions: primary human endothelial cells (HUVEC). The gist of the method: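 Human umbilical vein endothelial cells were dosed with chemical and, after 24 h, fixed with 10% TCA, stained with 0.1% sulforhodamine B, and read at 560 nm to give total protein as a cytotoxicity measure. Bidirectional fitting relative to DMSO control.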

Read-out in experiment [14]: Thrombomodulin, THBD (gene 7056)
The experiment can be described thus: BSK_3C_Thrombomodulin: BioMAP Diversity Plus: 3C Assay for Thrombomodulin Biomarker Activity (AID 2283029). The following applies: primary human endothelial cells (HUVEC); actives raise or lower the signal. The procedure, abridged: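 Thrombomodulin ELISA, human primary HUVEC, 24 h post-dose; data fitted in both directions relative to DMSO.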

Read-out in experiment [15]: Urokinase-type plasminogen activator receptor (uPAR), PLAUR (gene 5329)
Description: BSK_4H_uPAR: BioMAP Diversity Plus: 4H Assay for Urokinase-type plasminogen activator receptor (uPAR) Biomarker Activity (AID 2283030). The following applies: primary human endothelial cells (HUVEC); actives raise or lower the signal. The gist of the method:
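Primary human umbilical vein endothelial cells were exposed to chemical for 24 h before cell-surface uPAR was quantified by ELISA. Activity was fitted bidirectionally against the DMSO negative control baseline.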

Experiment [16] deals with Retinoic acid receptor RXR-alpha (Homo sapiens) (UniProt P19793). Description: ATG_RXRa_TRANS: Attagene TRANS-FACTORIAL HepG2 Assay for human Retinoid X Receptor alpha (RXRa) (AID 2283012; active = hit-call score of the fitted dose curve at least 0.9, where 1 is the maximum). The gist of the method:
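Cells (HepG2) carried transiently transfected GAL4-responsive reporter units. Following a 24 h chemical incubation, reporter mRNA induction was read via RT-PCR fragment analysis; DMSO served as negative control and baseline.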

Experiment [17] deals with human Vitamin D Receptor (VDR), VDR (gene 7421) (UniProt P11473). The experiment can be described thus: ATG_VDR_TRANS: Attagene TRANS-FACTORIAL HepG2 Assay for human Vitamin D Receptor (VDR) (AID 2283022; active = hit-call score of the fitted dose curve at least 0.9, where 1 is the maximum). The procedure, abridged:
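HepG2 cells were transiently transfected with multiple GAL4-UAS reporter units, so signal reflects exogenous chimeric receptor-Gal4 activity. After 24 h compound exposure, reporter mRNA was measured by RT-PCR, fluorescent labelling and capillary electrophoresis, fitted for gain of signal versus DMSO.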

The nature of experiment [18]: BSK_3C_SRB: Viability Assessment in the BioMAP Diversity Plus: 3C Assay (AID 2283023).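 Also: fitted both ways against DMSO so a hit may be signal rise or drop.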 The following applies: primary human endothelial cells (HUVEC). The gist of the method: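 Primary human umbilical vein endothelial cells in the 3C system were read 24 h after compound dosing. Total protein was stained with 0.1% sulforhodamine B after 10% TCA fixation and read at 560 nm, with bidirectional fitting against DMSO as baseline.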

Experiment [19] is described as follows: BSK_BE3C_SRB: Viability Assessment in the BioMAP Diversity Plus: BE3C Assay (AID 2283028). The following applies: primary human bronchial epithelial cells. The procedure, abridged:
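Human primary bronchial epithelial cells were exposed to test chemicals for 24 h. Total protein in parallel cultures was then measured by staining with 0.1% sulforhodamine B after 10% TCA fixation, with absorbance read at 560 nm. Activity was fitted bidirectionally against DMSO.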

Experiment [20] has as its target human Thyroid Receptor alpha (THRa1), THRA (gene 7067) (UniProt P10827). The experiment can be described thus: ATG_THRa1_TRANS: Attagene TRANS-FACTORIAL HepG2 Assay for human Thyroid Receptor alpha (THRa1) (AID 2283014; active = hit-call score of the fitted dose curve at least 0.9, where 1 is the maximum). The gist of the method:
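HepG2 cells transiently transfected with multiplexed GAL4-UAS reporter units for exogenous chimeric THRa1-Gal4; reporter mRNA measured 24 h after dosing by RT-PCR, 6-FAM labelling, HpaI digestion and capillary electrophoresis. Gain-of-signal fitted versus DMSO baseline.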

Chain of human Vitamin D Receptor (VDR), VDR (gene 7421) (P11473 whole entry, looked up, the tested form may be a part): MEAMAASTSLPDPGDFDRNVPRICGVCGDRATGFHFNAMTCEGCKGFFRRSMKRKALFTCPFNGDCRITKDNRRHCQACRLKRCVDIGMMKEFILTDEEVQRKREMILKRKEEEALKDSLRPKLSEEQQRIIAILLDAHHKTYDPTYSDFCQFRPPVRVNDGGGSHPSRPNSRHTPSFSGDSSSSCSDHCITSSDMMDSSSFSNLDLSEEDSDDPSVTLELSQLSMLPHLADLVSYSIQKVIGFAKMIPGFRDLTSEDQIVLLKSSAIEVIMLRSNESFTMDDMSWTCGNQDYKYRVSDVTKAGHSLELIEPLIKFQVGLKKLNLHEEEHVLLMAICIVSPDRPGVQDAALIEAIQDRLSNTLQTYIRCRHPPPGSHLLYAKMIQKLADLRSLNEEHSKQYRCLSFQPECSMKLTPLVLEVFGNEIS
Chain of E-selectin (Homo sapiens) (P16581 whole entry, looked up): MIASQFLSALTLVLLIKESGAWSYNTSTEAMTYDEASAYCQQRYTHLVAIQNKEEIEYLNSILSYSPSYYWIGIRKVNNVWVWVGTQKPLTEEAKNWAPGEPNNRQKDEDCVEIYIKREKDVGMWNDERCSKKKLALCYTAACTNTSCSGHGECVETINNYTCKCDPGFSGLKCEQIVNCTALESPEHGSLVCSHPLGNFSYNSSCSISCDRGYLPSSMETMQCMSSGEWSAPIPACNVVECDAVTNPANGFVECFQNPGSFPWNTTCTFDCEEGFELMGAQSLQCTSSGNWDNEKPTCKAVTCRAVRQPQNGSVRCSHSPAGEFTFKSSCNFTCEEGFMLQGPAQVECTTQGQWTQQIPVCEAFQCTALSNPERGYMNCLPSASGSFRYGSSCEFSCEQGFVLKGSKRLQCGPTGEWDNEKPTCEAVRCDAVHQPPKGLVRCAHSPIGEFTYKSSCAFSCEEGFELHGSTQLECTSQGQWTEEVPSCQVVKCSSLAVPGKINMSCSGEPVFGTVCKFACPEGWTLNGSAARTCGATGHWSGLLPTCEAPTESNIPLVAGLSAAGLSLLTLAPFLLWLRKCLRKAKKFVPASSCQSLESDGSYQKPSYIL
Chain of human RAR-related Orphan Receptor gamma (RORg), RORC (gene 6097) (P51449 whole entry, looked up, the tested form may be a part): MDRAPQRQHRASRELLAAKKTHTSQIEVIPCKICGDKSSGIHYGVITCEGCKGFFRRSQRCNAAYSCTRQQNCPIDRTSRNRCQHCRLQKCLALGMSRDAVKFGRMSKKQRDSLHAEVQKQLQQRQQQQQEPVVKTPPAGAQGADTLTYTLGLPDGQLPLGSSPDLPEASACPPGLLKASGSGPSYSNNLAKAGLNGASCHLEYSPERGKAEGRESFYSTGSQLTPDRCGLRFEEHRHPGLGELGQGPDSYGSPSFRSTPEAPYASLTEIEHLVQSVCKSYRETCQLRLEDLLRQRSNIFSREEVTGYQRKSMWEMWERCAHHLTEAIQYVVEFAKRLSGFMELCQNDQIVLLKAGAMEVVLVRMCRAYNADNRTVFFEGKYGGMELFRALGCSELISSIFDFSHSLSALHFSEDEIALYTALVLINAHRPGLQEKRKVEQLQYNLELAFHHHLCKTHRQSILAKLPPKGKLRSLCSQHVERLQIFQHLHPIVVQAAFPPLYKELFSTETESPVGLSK
Chain of human Thyroid Receptor alpha (THRa1), THRA (gene 7067) (P10827 whole entry, looked up, the tested form may be a part): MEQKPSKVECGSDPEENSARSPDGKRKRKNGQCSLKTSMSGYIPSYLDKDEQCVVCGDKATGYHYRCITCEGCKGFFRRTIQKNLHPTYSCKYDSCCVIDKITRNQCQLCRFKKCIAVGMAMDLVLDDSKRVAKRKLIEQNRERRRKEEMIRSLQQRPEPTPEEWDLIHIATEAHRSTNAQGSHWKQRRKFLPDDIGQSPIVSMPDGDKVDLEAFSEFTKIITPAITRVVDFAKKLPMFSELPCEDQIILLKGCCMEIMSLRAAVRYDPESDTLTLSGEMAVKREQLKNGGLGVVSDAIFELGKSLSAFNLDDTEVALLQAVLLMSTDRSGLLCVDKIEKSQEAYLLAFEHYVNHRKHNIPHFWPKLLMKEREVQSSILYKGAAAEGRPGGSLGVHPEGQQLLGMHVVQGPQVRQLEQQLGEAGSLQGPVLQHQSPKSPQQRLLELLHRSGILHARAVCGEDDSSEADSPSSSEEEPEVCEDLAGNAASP
Chain of Retinoic acid receptor RXR-alpha (Homo sapiens) (P19793 whole entry, looked up, the tested form may be a part): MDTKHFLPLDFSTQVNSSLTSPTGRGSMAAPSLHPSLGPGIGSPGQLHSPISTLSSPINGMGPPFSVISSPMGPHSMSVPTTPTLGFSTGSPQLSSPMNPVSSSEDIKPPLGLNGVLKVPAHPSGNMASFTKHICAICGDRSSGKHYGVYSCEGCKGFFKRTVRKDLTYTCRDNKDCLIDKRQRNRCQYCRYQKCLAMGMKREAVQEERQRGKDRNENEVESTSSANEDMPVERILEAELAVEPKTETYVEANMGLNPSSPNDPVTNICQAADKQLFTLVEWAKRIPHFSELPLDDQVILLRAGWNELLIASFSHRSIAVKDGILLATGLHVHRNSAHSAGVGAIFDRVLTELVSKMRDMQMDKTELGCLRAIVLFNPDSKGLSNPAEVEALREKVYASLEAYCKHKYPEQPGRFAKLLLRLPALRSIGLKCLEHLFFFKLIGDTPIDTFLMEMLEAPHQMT
Chain of human Retinoid X Receptor beta (RXRb), RXRB (gene 6257) (P28702 whole entry, looked up): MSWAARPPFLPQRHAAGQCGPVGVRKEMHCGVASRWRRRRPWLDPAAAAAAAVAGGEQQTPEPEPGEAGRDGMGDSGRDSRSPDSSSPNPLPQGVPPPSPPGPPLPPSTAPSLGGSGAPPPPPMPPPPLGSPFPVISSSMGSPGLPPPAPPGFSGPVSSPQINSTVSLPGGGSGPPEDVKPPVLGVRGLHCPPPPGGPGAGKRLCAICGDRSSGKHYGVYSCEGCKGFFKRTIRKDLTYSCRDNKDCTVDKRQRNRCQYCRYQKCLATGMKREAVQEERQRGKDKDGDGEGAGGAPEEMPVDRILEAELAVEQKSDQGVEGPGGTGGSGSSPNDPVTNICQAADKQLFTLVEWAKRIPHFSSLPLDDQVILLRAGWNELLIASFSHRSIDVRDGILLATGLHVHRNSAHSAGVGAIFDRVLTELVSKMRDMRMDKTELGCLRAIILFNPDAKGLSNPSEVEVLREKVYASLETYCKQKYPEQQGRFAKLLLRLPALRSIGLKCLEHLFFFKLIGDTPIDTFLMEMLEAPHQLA

In the case of `COc1cc(C=O)ccc1O`, the compound was classed as inactive in experiment [1], in experiment [2], in experiment [3], in [4], in experiment [5] and in experiment [6]. Moreover, the outcome in experiment [7], in experiment [8], in [9], in experiment [10], in experiment [11] and in experiment [12] was inactive. Besides, the result in experiment [13], in experiment [14] and in experiment [15] was inactive.
Turning to `CN1CCCC1=O`, the compound was called inactive in experiment [1], in experiment [16], in experiment [3], in experiment [4], in [5] and in experiment [6]. Also, the result in [7], in experiment [8], in experiment [17], in experiment [10], in experiment [11] and in experiment [12] was inactive. Further, the result in experiment [13], in [14] and in experiment [15] was inactive. In experiment [2], the AC50 was 31.5 µM (active).
Turning to `FC(F)(F)C(F)(F)C(F)(F)C(F)(F)C(F)(F)C(F)(F)CCI`, the compound was classed as inactive in experiment [1], in experiment [16], in experiment [2], in [3], in experiment [4] and in experiment [5]. The outcome in experiment [6], in experiment [7], in [8], in experiment [18], in experiment [10] and in experiment [11] was inactive. Further, the outcome in experiment [12], in experiment [13], in [19], in [14] and in experiment [15] was inactive.
In the case of `CC=Cc1ccc(O)c(OC)c1`, the compound was called inactive in experiment [1], in experiment [3], in experiment [4], in experiment [5], in experiment [6] and in experiment [7]. The result in experiment [8], in experiment [9], in experiment [18], in experiment [10], in experiment [11] and in experiment [12] was inactive. For the same compound, the outcome in experiment [13], in experiment [19], in [14] and in experiment [15] was inactive.
Take `Cc1cc(NC(=O)C(=O)O)cc(C)c1Oc1ccc(O)c2c1CCC2`: the outcome in [1], in experiment [16], in [2], in [3], in experiment [4] and in [5] was inactive. For the same compound, the result in [6], in [7], in [8], in experiment [9], in experiment [17] and in experiment [18] was inactive. Further, the result in experiment [10], in [11], in experiment [12], in [13], in experiment [14] and in experiment [15] was inactive. Besides, the half-maximal activity concentration (AC50) in experiment [20] was 0.00869 µM (active).
As to `COc1ccc(C)cc1N`, the result in experiment [1], in experiment [20], in [3], in [4], in experiment [5] and in experiment [6] was inactive. The result in experiment [7], in [8], in experiment [9], in experiment [17], in experiment [18] and in [10] was inactive. In addition, the outcome in experiment [11], in experiment [12], in experiment [13], in experiment [14] and in experiment [15] was inactive.
Consider `NS(=O)(=O)c1cc2c(cc1Cl)NCNS2(=O)=O`, for which the call in experiment [1], in [2], in [3], in [4], in experiment [5] and in experiment [6] was inactive. Also, the result in [7], in experiment [8], in experiment [9], in experiment [17], in [18] and in [10] was inactive. The result in [11], in [12], in experiment [13], in experiment [14] and in experiment [15] was inactive.
As to `Cc1ccc(C(C)C)c(O)c1`, the outcome in [1], in [20], in [3], in experiment [4], in experiment [5] and in experiment [6] was inactive. For the same compound, the result in [7], in experiment [8], in experiment [9], in experiment [10], in [11] and in [12] was inactive. For the same compound, the result in experiment [13], in experiment [19], in [14] and in [15] was inactive. Moreover, the AC50 in experiment [2] is 40.6 µM (active).

The record behind these values is PubChem BioAssay (EPA / NIEHS).
